High-throughput results from PubChem.
A selection: hits, their analogues and other compounds. The true share with any hit is near 6.1%.
M1 agonist – M1 muscarinic receptor agonists, primary screen, CHO-M1 cells, Fluo-4 calcium, agonist mode. Muscarinic acetylcholine receptor M1. AID 626, 2007. Fluo-4 calcium fluorescence; hits give high values. 3% of 64,000 active. B-score at 10 µM;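 active = fluorescence rise, raw or as B-score row- and column-corrected plate score, outside the 99.7% band of its plate's samples, either direction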
M1 antagonist – antagonists of rat M1 muscarinic receptor. AID 628, 2007. Muscarinic acetylcholine receptor M1 (Rattus norvegicus), P08482. B-score at 10 µM. 3.4% of 64,000 active. CHO-M1 cells, Fluo-4 calcium, ACh EC80 antagonist mode; hits give low values;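 active = calcium fluorescence response, raw or row-and-column corrected B-score, differing from the plate sample mean either way at a set confidence level, mostly lower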
Cdc25B block – inhibitors of Cdc25B phosphatase catalytic domain, primary screen, biochemical, OMFP fluorescence; M-phase inducer phosphatase 2 (Homo sapiens), P30305; recombinant Cdc25B, OMFP fluorescence Ex485/Em525; inhibition, %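 (compounds tested at 10 µM final in the well)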; 0.1% of 65,000 active; AID 368, 2006; in the data active = inhibition above about 50%
Target sequence (P30305 whole entry, looked up, the tested form may be a part): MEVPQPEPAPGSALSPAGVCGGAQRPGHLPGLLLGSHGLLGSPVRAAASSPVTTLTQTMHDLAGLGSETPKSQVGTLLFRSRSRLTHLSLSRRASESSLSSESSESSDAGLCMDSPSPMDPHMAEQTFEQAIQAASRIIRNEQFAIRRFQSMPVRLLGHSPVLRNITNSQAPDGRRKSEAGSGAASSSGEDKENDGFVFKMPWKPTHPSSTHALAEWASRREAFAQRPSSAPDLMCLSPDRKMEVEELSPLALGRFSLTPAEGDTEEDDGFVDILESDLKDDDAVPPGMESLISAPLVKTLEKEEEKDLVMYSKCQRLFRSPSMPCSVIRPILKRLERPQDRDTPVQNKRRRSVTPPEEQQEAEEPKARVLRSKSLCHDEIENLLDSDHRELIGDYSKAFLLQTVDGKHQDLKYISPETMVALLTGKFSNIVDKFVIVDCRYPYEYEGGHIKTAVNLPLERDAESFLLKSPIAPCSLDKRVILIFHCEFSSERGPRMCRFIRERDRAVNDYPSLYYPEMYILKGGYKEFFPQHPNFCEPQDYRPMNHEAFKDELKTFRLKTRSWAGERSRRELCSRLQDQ
MMP13 inh – human MMP13 inhibitors, primary screen, biochemical, FRET peptide cleavage. MMP-13 fTHP FRET cleavage, Mca fluorescence. inhibition, % at 4 µM. 0.07% of 65,000 active;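 active = inhibition above the mean of compound-free control plate wells plus 3 SD, cut at about 14% in these data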
MKP-1 inh – MKP-1 phosphatase inhibitors, primary screen, biochemical, in vitro; recombinant MKP-1, OMFP hydrolysis fluorescence; inhibition, %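 (compounds tested at a single concentration somewhere between 10 and 100 µM)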; 0.15% of 65,000 active; Dual specificity protein phosphatase 1 (Homo sapiens), P28562;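 active = inhibition above about 50%, limit read from the data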
Hsp90 inh – tumor Hsp90 inhibitors, primary screen, cell lysate, fluorescence polarization, NCI-N417 lysate | 0.35% of 64,000 active | AID 429, 2006 | inhibition, % at 30 µM | Heat shock protein HSP 90-alpha (Homo sapiens), P07900 | Cy3B-geldanamycin FP displacement;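 active = inhibition above 50%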
M1 antag confirm – rat M1 muscarinic receptor antagonists, confirmation, CHO cells, Fluo-4 calcium, duplicate. calcium response (max-min fluorescence) at 10 µM. shares compounds with M1 antagonist. 43% of 1,700 active. ACh EC80 antagonism; hits give low values. AID 677, 2007;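 active = calcium response below the same-plate mean of wells given acetylcholine alone at its 80%-effect dose, minus 3 SD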
mGluR4 antag – human mGluR4 response to M1 antagonist hits, M1 allosteric modulator project, cell-based, antagonist mode, secondary assay 1; shares compounds with M1 antagonist; CHO-mGluR4 calcium flux, Fluo-4 fluorescence, glutamate EC80; hits give low values; fluorescence response (max-min) at 10 µM; 0.9% of 1,700 active;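 active = fluorescence response below the plate's average for near-maximal glutamate wells, less 3 SD of those wells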;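 note: raw unnormalized fluorescence span taken in the window right after glutamate addition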
A number is an active result; 0 = inactive; - = not tested or not shown.

SMILES	M1 agonist	M1 antagonist	Cdc25B block	MMP13 inh	MKP-1 inh	Hsp90 inh	M1 antag confirm	mGluR4 antag
COc1cc(C2NCc3ccccc3-n3cccc32)ccc1O (stereo unspecified)	0	-1.1	0	0	0	0	0	0
C[C@H](Cc1ccc2c(c1)OC(C(=O)O)(C(=O)O)O2)NC[C@H](O)c1cccc(Cl)c1	-	-	-	-	-	0	-	-
COc1cc2nc(CN3CC=C(c4ccccc4)CC3)[nH]c(=O)c2cc1OC	0	0	0	0	0	0	-	-
CCCCc1nc(N2CCNCC2)c(C#N)c2c1CSC(C)(C)C2	0	-9.8	0	0	0	0	61	0
C=CCN1CC[C@]23CCCCC2[C@H]1Cc1ccc(O)cc13 (stereo partly specified)	-	-	-	-	-	0	-	-
CN1CCC(OC(=O)C2c3ccccc3Oc3ccccc32)CC1	0	-14	0	0	0	0	25	0
COc1ccc(-n2nc(C(F)(F)F)cc2-c2ccc(Cl)cc2)cc1	-	-	-	-	-	0	-	-
CC(C)(C)NCC(O)c1ccccc1Cl (stereo unspecified)	-	-	-	-	-	0	-	-
OC(Cc1ccccc1)(c1ccccc1)C1CN2CCC1CC2 (stereo unspecified)	0	-7.2	0	0	0	0	55	0
C[C@]12CCC3C(CC[C@H]4C[C@H](O)CC[C@]34C)C1CC[C@@H]2C(=O)CO (stereo partly specified)	-	-	-	-	-	0	-	-
O=C(COc1ccc(Cl)cc1)NC1CN2CCC1CC2 (stereo unspecified)	0	-16	0	0	0	0	398	0
CCOC(=O)/C(CCCN(CC)CC)=N\O	0	-2.9	0	0	0	0	251	0
CC(=O)[C@H]1CCC2C3CC[C@H]4C[C@H](O)CC[C@]4(C)C3CC[C@@]21C (stereo partly specified)	-	-	-	-	-	0	-	-
O=C(COc1ccc(Cl)cc1)N1CCN(Cc2ccccc2)CC1	-	-	0	0	0	0	-	-
CCCCCCn1c(O)c(C=Nc2c(C)n(C)n(-c3ccccc3)c2=O)c(=O)[nH]c1=O	0	0	0	0	0	0	-	-
NC(CCP(=O)(O)O)C(=O)O (stereo unspecified)	-	-	-	-	-	0	-	-
CCCN1CCC[C@@H](c2cccc(C#N)c2)C1	-	-	-	-	-	0	-	-
C=C(C)c1cccc(C(C)(C)NC(=O)NC2CN3CCC2CC3)c1 (stereo unspecified)	-	-	0	0	0	0	-	-
CN(C)c1ccc(CN2CC=C(c3ccc(F)cc3)CC2)cc1	0	-5.7	0	0	0	0	469	0
CCCN(CCC)CCc1c[nH]c2ccc(C(N)=O)cc12	-	-	-	-	-	0	-	-
COc1ccccc1N1CCN(Cc2cccc(OC)c2O)CC1	0	0	0	0	0	0	-	-
CCN1CCN(Cc2cc(Br)cc(OC)c2O)CC1	0	-1.9	0	0	0	0	350	0
Cc1c(N=Cc2c(O)n(CCc3ccccc3)c(=O)[nH]c2=O)c(=O)n(-c2ccccc2)n1C	0	-4.1	0	0	0	0	243	0
